{
  "source": "paper PMC5540273",
  "about": "(PLoS ONE, 2017);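 further: KINOMEscan kinase panel screen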",
  "data": [
    {"tested_on": "ROCK1", "settings": "concentration: 1 μM, replicates: in singlicate; n = 1", "units": {"%Inh": "%"}, "values": [
      {"smiles": "Cc1occc1-c1ncc(OC[C@@H](N)Cc2c[nH]c3ccccc23)cc1-c1ccc2[nH]nc(C)c2c1.O=C(O)C(F)(F)F", "note": "[GSK682037]", "%Inh": 74},
      {"smiles": "C[C@@H]1CC[C@@H](C(=O)Nc2ccccc2)CN1c1cc(-c2ccc3c(N)n[nH]c3c2)nc(N)n1", "note": "[GSK2286062]", "%Inh": 14},
      {"smiles": "CCn1c(-c2nonc2N)nc2c(C#CC(C)(C)O)ncc(OCCCCN)c21.O=C(O)C(F)(F)F.O=C(O)C(F)(F)F", "note": "[GSK507274]", "%Inh": 97.2},
      {"smiles": "O=c1[nH]cc(-c2ccc(N3CCOCC3)cc2)c2sc(-c3cn[nH]c3)cc12", "note": "[GSK2276055]", "%Inh": 0},
      {"smiles": "COc1cccc(C2=C(Nc3ccc(Cl)c(C(=O)O)c3)C(=O)NC2=O)c1", "note": "[SB-390769]", "%Inh": 28}
    ]},
    {"tested_on": "ROCK2", "settings": "concentration: 1 μM, replicates: in singlicate; n = 1", "units": {"%Inh": "%"}, "values": [
      {"smiles": "COC(=O)Nc1nc2cc(Oc3ccc(NC(=O)Nc4cc(C(F)(F)F)ccc4F)cn3)ccc2[nH]1.Cl.Cl", "note": "[GW681170]", "%Inh": 46},
      {"smiles": "Fc1ccc(-c2ncn(C3CCNCC3)c2-c2ccnc(Oc3ccc(-c4ccccc4)cc3)n2)cc1", "note": "[SB-245391]", "%Inh": 7},
      {"smiles": "Cc1ccc(C)c(NC(=O)NC2CCN(c3ccnc(Nc4ccc(F)cc4)n3)C2)c1", "note": "(stereo not drawn) [GSK1379720]", "%Inh": 29},
      {"smiles": "CSc1cccc2c(-c3ccncn3)c(-c3ccc(F)cc3)nn12", "note": "[GW514786]", "%Inh": 19},
      {"smiles": "Oc1cc(Nc2ccnc3cc(I)ccc23)ccc1F", "note": "[GW552771]", "%Inh": 27},
      {"smiles": "Cc1ccc(S(=O)(=O)Nc2ccc(Nc3nccc(Nc4cccc5[nH]ncc45)n3)cc2)cc1", "note": "[GSK581271]", "%Inh": 8},
      {"smiles": "COc1cccc(-c2ccc3c(NC(=O)C4CC4)n[nH]c3n2)c1", "note": "[SB-710903]", "%Inh": 49}
    ]}
  ]
}
